Experimental data: PubChem BioAssay (NCI)
About 83,000 compounds went through this panel and 20% of them were active in at least one assay; those are over-represented in the sample as a whole.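 The endpoint reported here, percent growth, reads 100 for growth as untreated, 0 for no net growth and -100 for all cells dead.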 Activity calls are given as the source filed them. Rule for the calls: active = growth percent below 10; inactive = the rest.

What was measured:
Experiment in all cases: NCI-60 one-dose screen, 48 h (100 = growth as untreated, 0 = no growth, -100 = all killed)
Conditions in all cases: 10 µM unless noted
[1] = system: SK-MEL-2 melanoma
[2] = system: EKVX NSCLC
[3] = system: SN12C renal
[4] = system: UO-31 renal
[5] = system: TK-10 renal
[6] = system: ACHN renal
[7] = system: CAKI-1 renal
[8] = system: A498 renal
[9] = system: CCRF-CEM leukemia
[10] = system: MOLT-4 leukemia

Measured: growth

COc1cc2nccc(Oc3ccc(NC(=O)C4(C(=O)Nc5ccc(F)cc5)CC4)cc3)c2cc1O
inactive: [1] 88.1% | [2] 71.1% | [3] 30.5% | [4] 54.4% | [5] 76.8% | [6] 67.8% | [7] 78.1% | [8] 59.4% | [9] 29% | [10] 44.9%

FC1(F)CCN(Cc2c[nH]c3cc(Cl)ccc23)C[C@H]1CCc1ccccc1
inactive: [1] 76.6% | [2] 63% | [3] 54.3% | [4] 42% | [5] 61.6% | [6] 62.5% | [7] 62.1% | [8] 82% | [9] 45.9% | [10] 26.7%

CC1(C)C2CCC(O)(C(=O)O)C1C2 (stereo not given)
inactive: [1] 106% | [2] 103% | [3] 104% | [4] 81.9% | [5] 120% | [6] 111% | [7] 94% | [8] 109% | [9] 112% | [10] 115%

COc1cccc(/C=N/N=C(N)N)c1
inactive: [1] 107% | [2] 102% | [3] 95.2% | [4] 82.6% | [5] 113% | [6] 100% | [7] 104% | [8] 78% | [9] 108% | [10] 115%

CCCCN(CCCC)CCC(O)c1cc2ccc(C(F)(F)F)cc2c2cc(C(F)(F)F)ccc12 (stereo not given)
inactive: [1] 55% | [2] 70% | [3] 46.9% | [4] 19.6% | [5] 74.4% | [6] 49.9% | [7] 38.6% | [8] 56.4% | [9] 36.2% | [10] 28.7%

COc1ccc2[nH]c(C(=O)OCc3ccc4c(Br)cc(Br)c(O)c4n3)cc2c1
active: [1] -40.3% | [2] -70.9% | [3] -71.2% | [4] -100% | [5] -95.6% | [6] -98.3% | [7] -98.7% | [8] -17.1% | [9] 3.76% | [10] -8.86%

O=[N+]([O-])c1ccccc1CN1CCCCC1
inactive: [1] 100% | [2] 86.8% | [3] 105% | [4] 89.4% | [5] 121% | [6] 113% | [7] 108% | [8] 99.5% | [9] 85.4% | [10] 115%

COc1ccc(/C=c2\c(=O)n(-c3ccccc3)c3nn4c(=O)c(=O)[nH]nc4n23)cc1
inactive: [1] 109% | [2] 104% | [3] 108% | [4] 83% | [5] 133% | [6] 114% | [7] 90.4% | [8] 118% | [9] 106% | [10] 110%

COc1c(B(O)O)cccc1-c1nc2ccc3[nH]ncc3c2c2c1CCCC2
active: [4] 0.387% | [6] 3.93% | [7] 5.83% | [8] -16.4% | [9] 6.99%
inactive: [1] 33.7% | [2] 23.6% | [3] 23.7% | [5] 11.5% | [10] 11.5%

CNCc1cccc2c1OCCOCCOCCC(C)S(=O)(=O)c1ccc(cc1)-c1cnc(N)c(n1)C(=O)N2 (stereo not given)
inactive: [1] 75.2% | [2] 52.3% | [3] 45.9% | [4] 44.4% | [5] 66.8% | [6] 18.9% | [7] 18.6% | [10] 16.4%
active: [8] 6.01% | [9] 2.12%

CCCCNCCC(O)c1cc2ccc(C(F)(F)F)cc2c2cc(C(F)(F)F)ccc12 (stereo not given)
active: [1] -70.1% | [2] -54% | [3] -75.2% | [4] -88.8% | [5] -91.8% | [6] -82.8% | [7] -74.7% | [8] -6.76% | [9] -45.5% | [10] -58.8%

CCOC(=O)C(Nc1ccccc1)C(=O)OCC
inactive: [1] 108% | [2] 108% | [3] 99.3% | [4] 74.8% | [5] 107% | [6] 99.3% | [7] 105% | [8] 126% | [9] 111% | [10] 83%

CCCCCCCCCCCCCCCCS(=O)(=O)Nc1cc(C(=O)NN)cc(C(=O)NN)c1
inactive: [1] 114% | [2] 47.1% | [3] 72.9% | [4] 65% | [5] 68.6% | [6] 77.1% | [7] 49% | [8] 90.4% | [9] 34.3% | [10] 21.5%

Cc1ccc(N=CNN=C(N)N)cc1
inactive: [1] 114% | [2] 117% | [3] 99.3% | [4] 76.6% | [5] 118% | [6] 102% | [7] 97% | [8] 99.2% | [9] 101% | [10] 95.4%
